Where “and” joins values, the source holds several entries; their conditions need not be identical. Identical values can stand only once. Records with an inconclusive call do not appear. Values without a mark were called inactive. Calls of active or inactive are those of the source. The call rests on the fitted dose curve; in most records, active means well fitted inhibition curve with a large enough effect; inconclusive means small, poorly fitted or top-dose-only effect; inactive means no such curve, though single readings can be large or run the other way.
Assay: Primary qHTS for inhibitors of nuclear receptor binding SET domain protein 2 (NSD2) in an RCH-ACV wild type WT cells (2C) (AID 1645877); further: nearly all actives have a fitted effect of over 70% in size
Details: RCH-ACV (leukaemia line) NSD2 WT (2C) viability, CellTiter-Glo, 72 h; series mostly up to 44.9 µM; activity change, negative = cell killing: at the top concentration
Description: Assay Provider: Jonathan D. Licht, MD
University of Florida College of Medicine, Gainesville, FL
Mutations in epigenetic regulators are common in relapsed pediatric acute lymphoblastic leukemia (ALL). Here, we uncovered the mechanism underlying the relapse of ALL driven by an activating mutation of the NSD2 histone methyltransferase (p.E1099K). […] Correction of this mutation restored glucocorticoid sensitivity. The transcriptional response to glucocorticoids was blocked in NSD2 mutant cells due to depressed glucocorticoid receptor (GR) levels and the failure of glucocorticoids to autoactivate GR expression. […] Pre-treatment of NSD2 p.E1099K cell lines and PDX samples with PRC2 inhibitors reversed glucocorticoid resistance in vitro and in vivo.
High-throughput drug screening of isogenic RCH-ACV cell lines was performed at the National Center for Advancing Translational Science (NCATS), National Institutes of Health as previously described (1). Briefly, isogenic RCH-ACV NSD2 p.E1099K mutant (9B) and WT cells (2C) were plated at 500 cells/well in a 1536-well plate with a 72-hour incubation with compounds prior to addition of CellTiter-Glo to assess cell viability. NCATS libraries screened include: NPC, MIPE 5.0, Kinase and NPACT. To determine compound activity in the qHTS assay, the concentration-response data for each sample was plotted and modeled by a four-parameter logistic fit yielding IC50 and efficacy (maximal response) values. The area under the curve (AUC) of the dose-response curve ensures both efficacy (magnitude of cell killing) and potency (concentration that elicits cell killing) are accounted for in the analysis of activity.
1. Tobie D Lee, Olivia W Lee, Kyle R Brimacombe, Lu Chen, Rajarshi Guha, Sabrina Lusvarghi, Bethilehem G Tebase, Carleen Klumpp-Thomas, Robert W Robey, Suresh V Ambudkar, Min Shen, Michael M Gottesman, Matthew D Hall. A High-Throughput Screen of a Library of Therapeutics Identifies Cytotoxic Substrates of P-glycoprotein. Mol Pharmacol. 2019, Nov;96(5):629-640.
On the % scale 0 is the no-effect control and ±100 the full control effect.

Which “activity change, negative = cell killing” value does the source give for CC(=O)SCC(Cc1ccccc1)C(=O)NCC(=O)OCc1ccccc1 (stereo not given) here?
Its value is -15.1%.

Which Potency does the source give for COc1cccc2c1C(=O)c1c(O)c3c(c(O)c1C2=O)C[C@@](O)(C(=O)CO)C[C@@H]3O[C@H]1C[C@H](N)[C@H](OC2CCCCO2)[C@H](C)O1 (stereo not given in full) here?
The Potency was 52.5 nM (active) and 2.95 µM (active).

Which Potency does the source give for Cc1ccc2nc(NCCN)c3ncc(C)n3c2c1 here?
Its Potency is 9.2 µM (active) and 3.72 µM (active).

With Nc1ccc(C(=O)Nc2cccc(-c3nc(N4CCOCC4)c4oc5ncccc5c4n3)c2)cn1 as the molecule, how does the Potency read?
The Potency was 1.29 µM (active) and 1.05 µM (active).

For CCNC(=O)Nc1ccc(-c2nc3c(c(N4CCOC[C@H]4C)n2)CCN(C2COC2)C3)cc1, which Potency is on record?
Its Potency is 1.3 µM (active).

Which “activity change, negative = cell killing” value does the source give for Cn1cnc(=N)c2[nH]cnc21 here?
Its value is 4.17% [at 91.9 µM].

With CC(C)[C@H](CO)Nc1nc(Nc2cccc(Cl)c2)c2ncn(C(C)C)c2n1 as the molecule, how does the Potency read?
Its Potency is 9.34 µM (active).

Which Potency does the source give for N=c1ccn2c(n1)O[C@H]1[C@@H](O)[C@@H](CO)O[C@H]12 here?
Its Potency is 0.0235 µM (active).

For Cc1cc(O)c2c(c1)C(=O)c1cccc(O)c1C2=O, which “outcome” value is on record?
The value was “inactive”.

Which outcome does the source give for Cn1cc(C[C@@H](N)C(=O)O)c2ccccc21 here?
The outcome was “inactive [at 9.23 µM]”.

For Cc1cnc(Nc2ccc(CN3CCOCC3)cc2)nc1Nc1cccc(S(=O)(=O)NC(C)(C)C)c1, which Potency is on record?
Its Potency is 1.05 µM (active) and 515 nM (active).

With O=S(=O)(O)CCSSCCS(=O)(=O)O as the molecule, how does the “activity change, negative = cell killing” value read?
The value was 9.79%.

Which Potency does the source give for Cn1cc(CNCC2CCN(c3ncc(C(=O)NO)cn3)CC2)c2ccccc21 here?
Its Potency is 0.742 µM (active).

Which Potency does the source give for C[C@@H](NCc1cc2ccccc2[nH]1)c1cccc2ccccc12 here?
Its Potency is 14.8 µM (active).

For CCCCCCCCc1ccc(CCC(N)(CO)CO)cc1, which Potency is on record?
The Potency was 8.33 µM (active).

With CC(C)Oc1ccc(C(=O)N[C@H](CNC(=O)CN(C)C)Cc2ccc(-c3cn4cccc([C@H](C)O)c4n3)cc2)cc1Cl as the molecule, how does the Potency read?
Its Potency is 0.059 µM (active).

Which Potency does the source give for CC(C)c1cnn2c(NCc3ccccc3)cc(NCCCCCCN)nc12 here?
The Potency was 20.9 µM (active).

Which Potency does the source give for FC(F)(F)c1ccc(Nc2nc3ccc(Oc4ccnc(-c5ncc(C(F)(F)F)[nH]5)c4)cc3[nH]2)cc1 here?
Its Potency is 23.5 µM (active).

For N#CNC(=NCCCCCCOc1ccc(Cl)cc1)Nc1ccncc1, which Potency is on record?
Its Potency is 0.0093 µM (active).

With COc1cc(O)c2c(c1)C1OC1C[C@H](O)[C@H](O)C(=O)C=CC[C@H](C)OC2=O (stereo not given in full) as the molecule, how does the Potency read?
Its Potency is 3.32 µM (active).

For C[C@H](NC(=O)Cc1cc(F)cc(F)c1)C(=O)N[C@H](C(=O)OC(C)(C)C)c1ccccc1, which “outcome” value is on record?
The value was “inactive”.

With CC(C)(C)c1nc2c3cc[nH]c(=O)c3c3cc(F)ccc3c2[nH]1 as the molecule, how does the Potency read?
Its Potency is 0.468 µM (active).

For NC(=NCCCCCCN=C(N)N=C(N)Nc1ccc(Cl)cc1)N=C(N)Nc1ccc(Cl)cc1, which Potency is on record?
The Potency was 5.25 µM (active).

Which “activity change, negative = cell killing” value does the source give for CCCc1nc(C(C)(C)O)c(C(=O)O)n1Cc1ccc(-c2ccccc2-c2nn[nH]n2)cc1 here?
Its value is 5.38%.

Which Potency does the source give for COc1cc(CCc2cc(NC(=O)c3ccc(N4C[C@@H](C)N[C@@H](C)C4)cc3)n[nH]2)cc(OC)c1 here?
Its Potency is 5.9 µM (active).

Which Potency does the source give for C#CCC(Cc1cnc2nc(N)nc(N)c2n1)c1ccc(C(=O)N[C@@H](CCC(=O)O)C(=O)O)cc1 (stereo not given in full) here?
The Potency was 0.0053 µM (active).

With COc1cc2c(cc1OC)[C@@H]1C(=O)c3ccc4c(c3O[C@@H]1CO2)C=CC(C)(C)O4 as the molecule, how does the Potency read?
Its Potency is 18.4 µM (active) and 5.9 µM (active).

For CC(C)n1cnc2c(NCCc3ccc(O)cc3)nc(-c3csc4ccccc34)nc21, which Potency is on record?
The Potency was 26.3 µM (active).

Which “activity change, negative = cell killing” value does the source give for CC(=O)NC(CS)C(=O)O (stereo not given) here?
Its value is 6.64%.

Which Potency does the source give for OCCNC1CCCc2c1[nH]c1ccc(-c3ccccc3)cc21 (stereo not given) here?
The Potency was 11.8 µM (active).

With O=[N+]([O-])c1cn2c(n1)OC[C@@H](OCc1ccc(OC(F)(F)F)cc1)C2 as the molecule, how does the “activity change, negative = cell killing” value read?
The value was -24.3%.

With C=C(C)[C@@H]1CC[C@]2(C)CC[C@]3(C)[C@H](CC[C@@H]4[C@@]5(C)CC[C@H](O)C(C)(C)[C@H]5CC[C@]43C)[C@@H]12 as the molecule, how does the “activity change, negative = cell killing” value read?
Its value is 2.66%.

With COc1ccc(C=Cc2cc(OC)c(OC)c(OC)c2)cc1NC(=O)[C@H](N)CO as the molecule, how does the Potency read?
The Potency was 0.118 µM (active).

With C[C@H](O)[C@@H]1C(=O)N2C(C(=O)O)=C(S[C@@H]3CN[C@H](CNS(N)(=O)=O)C3)[C@@H](C)[C@@H]12 as the molecule, how does the “activity change, negative = cell killing” value read?
Its value is -3.49%.

With N#Cc1cc(NC(=O)Nc2nnc(-c3ccncc3)s2)ccc1-c1cn[nH]c1 as the molecule, how does the “activity change, negative = cell killing” value read?
Its value is -5.16%.

With C=C(C)[C@@H]1CC[C@]2(C(=O)O)CC[C@]3(C)[C@H](CC[C@@H]4[C@@]5(C)CC[C@H](O)C(C)(C)[C@@H]5CC[C@]43C)[C@@H]12 as the molecule, how does the “outcome” value read?
Its value is “inactive”.

With c1ccc(CNc2nc(NCc3ccccc3)c3ccccc3n2)cc1 as the molecule, how does the Potency read?
Its Potency is 5.9 µM (active).

With CCC[C@H]1C[C@H](C(=O)N[C@@H]([C@@H]2O[C@@H](SC)[C@@H](O)[C@@H](O)[C@@H]2O)[C@H](C)Cl)N(C)C1 as the molecule, how does the “activity change, negative = cell killing” value read?
The value was -7.85%.

Which “activity change, negative = cell killing” value does the source give for COc1cc(C(C)C)c(Oc2cnc(NC(CO)CO)nc2N)cc1I here?
Its value is -2.63%.

Which Potency does the source give for COc1ccc(Nc2cc(-c3cnc(N)nc3)nc(N3CCOCC3)n2)cn1 here?
Its Potency is 0.59 µM (active).
